Source: PubChem BioAssay (EPA / NIEHS)
Inconclusive results are not listed. The source holds several records for some structures; these can differ, active in one and inactive in another. Active and inactive are the calls of the source. Rule for the calls, unless noted: active = hit-call score of the fitted dose curve at least 0.9, where 1 is the maximum; inconclusive = response in the unintended direction; inactive = score below 0.9.

Tests used:
[1] = target: Estrogen-related receptor gamma (Homo sapiens) (UniProt P62508); experiment: ATG_ERRg_TRANS: Attagene TRANS-FACTORIAL HepG2 Assay for human Estrogen-Related Receptor gamma (ERRg) (AID 2282977); conditions: HepG2 Attagene TRANS reporter, ERRg transactivation;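 note: hits increase reporter signal over DMSO so potencies reflect activators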
Method in brief: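 Readout: fluorescent reporter-mRNA fragments resolved by capillary electrophoresis after RT-PCR and HpaI cut. Cells: transiently transfected HepG2 carrying GAL4-UAS reporters driven by exogenous NR-Gal4 chimeras, dosed 24 h. Activity fitted upward relative to DMSO baseline.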

[2] = target: Bile acid receptor (Homo sapiens) (UniProt Q96RI1); experiment: ATG_FXR_TRANS: Attagene TRANS-FACTORIAL HepG2 Assay for Farnesoid X Receptor (FXR) (AID 2282979); conditions: HepG2 Attagene TRANS FXR-GAL4 reporter transcription;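 note: hits raise reporter mRNA above DMSO so AC50 marks FXR activation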
Method in brief: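 Read-out: fluorescent reporter transcripts quantified by capillary electrophoresis after RT-PCR of total RNA. Source cells were HepG2 transiently carrying chimeric NR-GAL4 plus GAL4-UAS reporter units, dosed 24 h. Activity fitted upward relative to DMSO baseline.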

[3] = target: Oxysterols receptor LXR-alpha (Homo sapiens) (UniProt Q13133); experiment: ATG_LXRa_TRANS: Attagene TRANS-FACTORIAL HepG2 Assay for human Liver X Receptor alpha (LXRa) (AID 2282980); conditions: HepG2 Attagene TRANS reporter, LXRa transactivation
Method in brief: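 Read-out: reporter transcript levels by RT-PCR plus capillary electrophoresis, fluorescence intensity. Transiently transfected HepG2, exogenous NR-GAL4 chimera, GAL4-UAS reporters; 24 h compound exposure. Activity = increase over DMSO negative control.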

[4] = target: Oxysterols receptor LXR-beta (Homo sapiens) (UniProt P55055); experiment: ATG_LXRb_TRANS: Attagene TRANS-FACTORIAL HepG2 Assay for human Liver X Receptor beta (LXRb) (AID 2282981); conditions: HepG2 Attagene TRANS GAL4-LXRb reporter, mRNA
Method in brief: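 After 24 h of chemical treatment, transfected HepG2 cells yield total RNA; reporter cDNA is PCR-amplified, FAM-labelled, HpaI-cut and run on capillary electrophoresis. Signal reflects chimeric LXRb-Gal4 activity on GAL4-UAS reporters.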

[5] = ATG_M_06_TRANS: Attagene TRANS-FACTORIAL HepG2 Assay for M06 Transcription Factor (Internal Marker) (AID 2282983); conditions: HepG2 Attagene TRANS M06 internal marker reporter
Method in brief: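 Read-out: fluorescent reporter cDNA fragments resolved by capillary electrophoresis after RT-PCR and HpaI cut. Source cells were HepG2 carrying transfected multi-reporter GAL4 constructs, dosed 24 h. Increase over DMSO control analysed.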

[6] = target: Nuclear receptor subfamily 4 group A member 2 (Homo sapiens) (UniProt P43354); experiment: ATG_NURR1_TRANS: Attagene TRANS-FACTORIAL HepG2 Assay for human Nuclear Receptor Related Protein 1 (NURR1) (AID 2282985); conditions: HepG2 Attagene TRANS reporter, mRNA readout
Method in brief: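 Measures transcriptional activation by an exogenous NR-Gal4 chimera in transfected HepG2 liver cells. After 24 h, reporter RNA is reverse-transcribed, amplified and resolved by capillary electrophoresis; DMSO defines baseline.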

[7] = target: Transcriptional activator Myb (Homo sapiens) (UniProt P10242); experiment: ATG_Myb_CIS: Attagene CIS-FACTORIAL HepG2 Assay for human Myeloblastosis (Myb) Proto-Oncogene Transcription Factor (AID 2282986; active = hit-call score of the fitted dose curve at least 0.9, where 1 is the maximum; inactive = score below 0.9); conditions: HepG2 Attagene CIS-FACTORIAL Myb reporter transcription; actives raise or lower the signal
Method in brief: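 After 24 h of compound dosing, total RNA from transfected HepG2 cells is reverse-transcribed and the reporter sequences amplified, labeled and separated by capillary electrophoresis. Values come from bidirectional fitting against DMSO.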

[8] = ATG_M_32_TRANS: Attagene TRANS-FACTORIAL HepG2 Assay for M32 Transcription Factor (Internal Marker) (AID 2282984); conditions: HepG2 Attagene TRANS M32 internal marker reporter;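 note: transcript level of a background control reporter unit measured by RT-PCR and capillary electrophoresis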
Method in brief: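 Cell-based TRANS-format assay in HepG2: exogenous chimeric GAL4 reporter units transiently expressed, compounds applied 24 h. Reporter mRNA detected by RT-PCR plus capillary electrophoresis; this readout is an internal background marker.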

[9] = target: Glucocorticoid receptor (Homo sapiens) (UniProt P04150); experiment: ATG_GR_TRANS: Attagene TRANS-FACTORIAL HepG2 Assay for human Glucocorticoid Receptor (GR) (AID 2282978); conditions: HepG2 Attagene TRANS GR reporter, mRNA transcription;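 note: activators score as hits since higher reporter transcript over DMSO is fitted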
Method in brief: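 After 24 h incubation with test chemical, transfected HepG2 cells were lysed for RNA; reporter cDNA was amplified, FAM-labelled, HpaI-digested and sized on a capillary analyser. Signal gain relative to DMSO was scored.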

[10] = target: Hepatocyte nuclear factor 4-alpha (Homo sapiens) (UniProt P41235); experiment: ATG_HNF4a_TRANS: Attagene TRANS-FACTORIAL HepG2 Assay for human Hepatocyte Nuclear Factor 4 alpha (HNF4a) (AID 2282982); conditions: HepG2 HNF4a transactivation reporter, mRNA readout
Method in brief: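 Multiplexed reporter assay: transfected HepG2, 24 h exposure, total RNA → oligo(dT) RT → PCR → 6-FAM extension → HpaI digest → CE fluorescence. DMSO = negative control.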

Measured: AC50

Sequence of Oxysterols receptor LXR-beta (Homo sapiens) (P55055 whole entry, looked up, the tested form may be a part): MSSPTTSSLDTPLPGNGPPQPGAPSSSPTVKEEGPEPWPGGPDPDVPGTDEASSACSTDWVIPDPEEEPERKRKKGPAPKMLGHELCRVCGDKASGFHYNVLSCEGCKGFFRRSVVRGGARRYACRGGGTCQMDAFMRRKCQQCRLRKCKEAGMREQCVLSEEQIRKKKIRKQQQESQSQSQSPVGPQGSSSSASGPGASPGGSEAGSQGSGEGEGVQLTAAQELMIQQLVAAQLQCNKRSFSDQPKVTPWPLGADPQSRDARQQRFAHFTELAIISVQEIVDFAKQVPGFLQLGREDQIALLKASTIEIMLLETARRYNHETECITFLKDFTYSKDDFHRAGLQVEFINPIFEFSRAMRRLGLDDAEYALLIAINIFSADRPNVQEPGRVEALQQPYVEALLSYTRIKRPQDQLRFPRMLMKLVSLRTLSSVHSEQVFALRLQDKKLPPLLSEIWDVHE
Sequence of Bile acid receptor (Homo sapiens) (Q96RI1 whole entry, looked up, the tested form may be a part): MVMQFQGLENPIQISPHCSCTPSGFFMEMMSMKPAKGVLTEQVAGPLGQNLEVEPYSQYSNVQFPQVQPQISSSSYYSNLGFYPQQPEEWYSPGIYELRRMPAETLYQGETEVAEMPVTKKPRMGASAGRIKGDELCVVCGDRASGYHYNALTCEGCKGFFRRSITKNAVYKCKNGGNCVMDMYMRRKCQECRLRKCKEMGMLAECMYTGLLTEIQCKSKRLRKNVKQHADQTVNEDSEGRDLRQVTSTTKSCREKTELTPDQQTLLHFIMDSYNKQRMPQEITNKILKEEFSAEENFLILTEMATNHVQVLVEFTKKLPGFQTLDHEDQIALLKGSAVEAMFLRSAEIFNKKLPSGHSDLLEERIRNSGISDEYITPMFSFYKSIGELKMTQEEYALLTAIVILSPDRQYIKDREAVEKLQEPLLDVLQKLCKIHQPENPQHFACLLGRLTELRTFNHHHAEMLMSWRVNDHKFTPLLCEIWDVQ
Sequence of Oxysterols receptor LXR-alpha (Homo sapiens) (Q13133 whole entry, looked up, the tested form may be a part): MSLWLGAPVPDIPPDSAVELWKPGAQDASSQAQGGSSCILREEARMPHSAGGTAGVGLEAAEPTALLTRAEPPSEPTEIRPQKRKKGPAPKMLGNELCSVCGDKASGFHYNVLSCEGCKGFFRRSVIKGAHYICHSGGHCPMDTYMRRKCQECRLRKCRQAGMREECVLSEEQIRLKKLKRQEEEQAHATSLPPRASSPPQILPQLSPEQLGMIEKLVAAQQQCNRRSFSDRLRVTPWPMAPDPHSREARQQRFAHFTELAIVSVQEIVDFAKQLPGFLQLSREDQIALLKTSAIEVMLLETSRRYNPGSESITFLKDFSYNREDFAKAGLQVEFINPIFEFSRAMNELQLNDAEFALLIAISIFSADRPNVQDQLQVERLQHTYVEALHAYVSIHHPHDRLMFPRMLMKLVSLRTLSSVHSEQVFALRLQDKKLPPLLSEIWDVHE
Sequence of Glucocorticoid receptor (Homo sapiens) (P04150 whole entry, looked up): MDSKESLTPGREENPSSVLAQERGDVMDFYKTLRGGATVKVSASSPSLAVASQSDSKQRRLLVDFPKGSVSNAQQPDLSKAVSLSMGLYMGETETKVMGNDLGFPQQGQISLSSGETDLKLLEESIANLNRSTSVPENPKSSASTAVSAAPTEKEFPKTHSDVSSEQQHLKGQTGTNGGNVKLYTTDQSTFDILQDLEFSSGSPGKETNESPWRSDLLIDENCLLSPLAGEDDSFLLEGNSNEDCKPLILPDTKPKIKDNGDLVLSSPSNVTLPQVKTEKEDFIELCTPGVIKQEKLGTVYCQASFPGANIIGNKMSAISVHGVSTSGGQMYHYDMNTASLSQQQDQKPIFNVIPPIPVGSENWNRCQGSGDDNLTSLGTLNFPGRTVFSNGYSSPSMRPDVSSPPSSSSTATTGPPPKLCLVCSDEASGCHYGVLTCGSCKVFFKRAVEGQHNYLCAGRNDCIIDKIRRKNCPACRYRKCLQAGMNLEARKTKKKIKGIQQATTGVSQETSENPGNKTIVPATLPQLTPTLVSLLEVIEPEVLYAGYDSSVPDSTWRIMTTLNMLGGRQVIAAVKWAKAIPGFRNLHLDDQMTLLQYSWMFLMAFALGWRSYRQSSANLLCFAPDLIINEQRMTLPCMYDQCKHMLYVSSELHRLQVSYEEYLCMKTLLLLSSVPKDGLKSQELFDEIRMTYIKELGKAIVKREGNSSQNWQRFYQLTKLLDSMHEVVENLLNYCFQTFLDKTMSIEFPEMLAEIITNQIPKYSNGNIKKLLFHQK
Sequence of Nuclear receptor subfamily 4 group A member 2 (Homo sapiens) (P43354 whole entry, looked up, the tested form may be a part): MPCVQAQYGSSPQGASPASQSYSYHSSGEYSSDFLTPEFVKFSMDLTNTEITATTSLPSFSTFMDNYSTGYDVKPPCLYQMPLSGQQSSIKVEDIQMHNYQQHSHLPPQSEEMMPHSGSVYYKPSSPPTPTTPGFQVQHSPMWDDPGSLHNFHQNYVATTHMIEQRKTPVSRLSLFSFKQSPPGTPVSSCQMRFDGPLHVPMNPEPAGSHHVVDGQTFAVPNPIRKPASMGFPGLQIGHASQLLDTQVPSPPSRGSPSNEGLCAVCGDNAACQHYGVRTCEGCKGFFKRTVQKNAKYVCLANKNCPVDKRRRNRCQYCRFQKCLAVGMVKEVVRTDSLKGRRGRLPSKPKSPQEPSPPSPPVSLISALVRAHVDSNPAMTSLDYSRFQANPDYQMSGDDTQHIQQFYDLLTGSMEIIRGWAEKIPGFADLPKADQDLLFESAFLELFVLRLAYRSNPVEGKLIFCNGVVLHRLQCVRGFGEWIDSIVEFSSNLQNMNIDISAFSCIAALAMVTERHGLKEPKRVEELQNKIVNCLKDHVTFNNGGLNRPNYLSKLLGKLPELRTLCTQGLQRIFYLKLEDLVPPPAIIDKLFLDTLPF
Sequence of Hepatocyte nuclear factor 4-alpha (Homo sapiens) (P41235 whole entry, looked up): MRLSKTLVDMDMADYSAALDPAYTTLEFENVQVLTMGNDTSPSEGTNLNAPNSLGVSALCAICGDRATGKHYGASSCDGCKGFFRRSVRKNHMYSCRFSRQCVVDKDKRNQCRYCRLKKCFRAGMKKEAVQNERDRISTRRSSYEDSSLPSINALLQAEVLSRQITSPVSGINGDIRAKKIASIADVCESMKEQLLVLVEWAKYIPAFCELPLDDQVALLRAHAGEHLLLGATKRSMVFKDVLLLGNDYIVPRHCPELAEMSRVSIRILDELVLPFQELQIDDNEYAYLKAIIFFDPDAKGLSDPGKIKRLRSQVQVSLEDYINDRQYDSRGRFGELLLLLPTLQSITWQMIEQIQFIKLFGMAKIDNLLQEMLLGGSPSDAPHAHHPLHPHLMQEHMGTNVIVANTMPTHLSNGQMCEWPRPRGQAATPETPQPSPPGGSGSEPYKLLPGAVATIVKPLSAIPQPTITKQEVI
Sequence of Transcriptional activator Myb (Homo sapiens) (P10242 whole entry, looked up): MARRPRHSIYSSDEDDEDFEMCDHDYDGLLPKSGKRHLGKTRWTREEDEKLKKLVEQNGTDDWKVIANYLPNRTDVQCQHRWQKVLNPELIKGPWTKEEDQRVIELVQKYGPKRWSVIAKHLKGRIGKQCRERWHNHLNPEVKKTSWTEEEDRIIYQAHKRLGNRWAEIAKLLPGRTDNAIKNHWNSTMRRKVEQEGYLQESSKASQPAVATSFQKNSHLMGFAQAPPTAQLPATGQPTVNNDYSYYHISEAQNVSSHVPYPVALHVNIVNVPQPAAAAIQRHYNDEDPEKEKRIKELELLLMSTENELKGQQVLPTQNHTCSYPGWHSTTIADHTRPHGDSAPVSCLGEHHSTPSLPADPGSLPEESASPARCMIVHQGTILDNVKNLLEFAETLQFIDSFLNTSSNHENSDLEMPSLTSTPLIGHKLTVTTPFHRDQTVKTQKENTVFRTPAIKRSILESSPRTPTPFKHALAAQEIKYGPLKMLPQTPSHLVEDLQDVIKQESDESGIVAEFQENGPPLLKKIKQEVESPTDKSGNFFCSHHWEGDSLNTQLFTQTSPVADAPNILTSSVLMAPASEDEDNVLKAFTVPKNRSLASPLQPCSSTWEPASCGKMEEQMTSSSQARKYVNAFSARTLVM
Sequence of Estrogen-related receptor gamma (Homo sapiens) (P62508 whole entry, looked up, the tested form may be a part): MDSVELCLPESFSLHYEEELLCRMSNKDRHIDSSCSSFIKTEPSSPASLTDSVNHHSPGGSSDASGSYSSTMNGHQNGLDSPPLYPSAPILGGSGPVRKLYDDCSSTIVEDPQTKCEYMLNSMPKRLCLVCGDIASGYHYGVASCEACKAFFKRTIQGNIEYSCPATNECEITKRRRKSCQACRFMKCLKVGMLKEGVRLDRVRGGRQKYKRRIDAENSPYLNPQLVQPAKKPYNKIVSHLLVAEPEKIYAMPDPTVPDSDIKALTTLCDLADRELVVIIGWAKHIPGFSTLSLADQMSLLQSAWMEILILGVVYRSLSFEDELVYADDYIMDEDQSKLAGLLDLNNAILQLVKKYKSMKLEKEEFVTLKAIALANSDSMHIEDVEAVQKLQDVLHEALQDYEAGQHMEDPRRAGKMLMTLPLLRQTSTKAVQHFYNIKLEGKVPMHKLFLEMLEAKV

CC/C=C\CCOC(C)=O
not listed: [8] | [9] | [10]
inactive: all other assays above

O=C(O)C(F)(F)C(F)(F)C(F)F
not listed: [9] | [10]
inactive: all other assays above

O=S(=O)(O)C(F)(F)C(F)(F)C(F)(F)C(F)(F)C(F)(F)C(F)(F)C(F)(F)F
active: [7] 160 µM
inactive: [9] | [2] | [3] | [5] | [7]

O=C(O)C=C(C(F)(F)F)C(F)(F)F
not listed: [1] | [9] | [10]
inactive: all other assays above

CC(CCl)OP(=O)(OC(C)CCl)OC(C)CCl (stereo unspecified)
inactive: [9] | [2] | [3] | [5] | [6] | [7]

CCCCCCCOC(=O)c1ccccc1C(=O)OCCCCCCC
inactive: [1] | [2] | [5] | [6] | [7]

O=C(OCCOCCOCCOC(=O)c1ccccc1)c1ccccc1
inactive: [9] | [3] | [5] | [7]

FC(F)(F)C(F)(F)C(F)(F)C(F)(F)C(F)(F)C(F)(F)C(F)(F)C(F)(F)F
not listed: [1] | [9] | [10]
inactive: all other assays above

O=C(O)C(F)(F)C(F)(F)C(F)(F)C(F)(F)C(F)(F)C(F)(F)C(F)(F)C(F)(F)C(F)(F)C(F)(F)C(F)(F)C(F)(F)C(F)(F)F
inactive: [9] | [3] | [4] | [5] | [6] | [7]

Nc1ccc(Oc2cccc(Oc3ccc(N)cc3)c2)cc1
active: [10] 160 µM | [7] 108 µM
inactive: [9] | [5]

CC(C)c1ccccc1N
inactive: [1] | [8] | [6] | [7]

O[Si](c1ccccc1)(c1ccccc1)c1ccccc1
active: [2] 85.2 µM
inactive: [9] | [5] | [6] | [7]

O=C(Cl)C(F)(F)C(F)(F)C(F)(F)C(F)(F)C(F)(F)C(F)(F)C(F)(F)C(F)(F)F
inactive: [1] | [2] | [5] | [7]
active: [6] 24.9 µM

CCCCC(CC)COP(=O)(O)OCC(CC)CCCC (stereo unspecified)
inactive: [1] | [2] | [7]

CC(C)=CCCC(C)CCOC(=O)C(C)C (stereo unspecified)
not listed: [1] | [4]
inactive: all other assays above

C=C(C)C(=O)OCC(F)(F)C(F)(F)C(F)(F)C(F)(F)C(F)(F)C(F)(F)C(F)(F)F
inactive: [9] | [3] | [4] | [5] | [6] | [7]

Cc1ccc(S(=O)(=O)OCC(F)(F)C(F)(F)C(F)(F)C(F)(F)C(F)(F)C(F)F)cc1
not listed: [1] | [10]
inactive: all other assays above

O=C(O)C(F)(OC(F)(F)C(F)(OC(F)(F)C(F)(F)C(F)(F)F)C(F)(F)F)C(F)(F)F (stereo unspecified)
inactive: [9] | [2] | [3] | [4] | [5] | [8] | [6] | [7]
active: [6] 98.8 µM

OCC(F)(F)C(F)(F)C(F)(F)C(F)F
inactive: [9] | [2] | [3] | [4] | [5] | [7]

c1ccc(-c2ccccc2-c2ccccc2)cc1
inactive: [9] | [2] | [4] | [7]
active: [6] 27.2 µM

O=C(O)C(F)(F)C(F)(F)C(F)(F)C(F)(F)C(F)(F)C(F)(F)C(F)(F)C(F)(F)Cl
active: [2] 82.3 µM | [6] 31.2 µM
inactive: [2] | [3] | [4] | [5] | [8] | [6] | [7]

CC/C=C\CCOC(=O)c1ccccc1
inactive: [1] | [3] | [4] | [6] | [7]

O=C(O)C(F)(F)C(F)(F)OC(F)(F)F
inactive: [9] | [3] | [4] | [5] | [7]

NC(=O)C(F)(F)C(F)(F)C(F)(F)C(F)(F)F
inactive: [9] | [2] | [5] | [8] | [6] | [7]

FC(F)(I)C(F)(F)C(F)(F)C(F)(F)I
inactive: [1] | [3] | [8] | [6] | [7]

O=C(O)C(F)(F)C(F)(F)F
not listed: [1] | [9] | [10]
inactive: all other assays above

OCC(F)(F)C(F)(F)C(F)(F)F
not listed: [1] | [10]
inactive: all other assays above

CN(C)Cc1ccccc1O
not listed: [1] | [8] | [10]
inactive: all other assays above

CCCCCCS
inactive: [9] | [2] | [10] | [5] | [6] | [7]

OCCCC(F)(F)C(F)(F)C(F)(F)F
not listed: [1] | [9] | [10]
inactive: all other assays above

COC(OC(C)=O)c1ccccc1 (stereo unspecified)
inactive: [9] | [7]

OCC(F)(F)C(F)(F)C(F)(F)C(F)(F)C(F)(F)C(F)(F)F
inactive: [9] | [2] | [4] | [6] | [7]

Cc1ccc(S(=O)(=O)NCl)cc1
inactive: [1] | [3] | [5] | [6] | [7]

C(=C(c1ccccc1)c1ccccc1)c1ccccc1
inactive: [10]

O=C(C=Cc1ccccc1)OCC=Cc1ccccc1
inactive: [10]
